From the supplement of paper PMC10849652
The full data set covers some 7,900 targets. This sample favours those with a hit. About 0.6% of all pairs of compound and target were hits.

Legend:
Assay in all cases: log2 fold change, soluble protein after heating vs DMSO (PISA); higher = thermal stabilisation; K562 cells, 10 uM, 30 min; active = over 0.2 and 3.5 SD of the protein, either way, in both replicates (recomputed)
saracatinib = compound: CN1CCN(CCOc2cc(OC3CCOCC3)c3c(Nc4c(Cl)ccc5c4OCO5)ncnc3c2)CC1 [saracatinib]
Summary of the method: (§1)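 Thermal stability values are relative to control samples and come from duplicates. They are expressed as log2 fold changes. For measurement, K562 cells (2×10^6 cells/mL) received 10 μM compound for 30 min, and aliquots were heated for 3 min over 48°C-58°C, pooled, and extracted at 4°C in PBS with 0.5% NP-40. Soluble protein, the supernatant after 21,000xg for 90 min, was quantified by TMTpro 16plex LC-MS/MS with equalised channel sums.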

sotrastaurin = compound: CN1CCN(c2nc(C3=C(c4c[nH]c5ccccc45)C(=O)NC3=O)c3ccccc3n2)CC1 [sotrastaurin]
Summary of the method: as §1

alvocidib = compound: CN1CC[C@H](c2c(O)cc(O)c3c(=O)cc(-c4ccccc4Cl)oc23)[C@H](O)C1 [alvocidib]
Summary of the method: as §1

Tubastatin A = compound: CN1CCc2c(c3ccccc3n2Cc2ccc(C(=O)NO)cc2)C1 [Tubastatin A]
Summary of the method: as §1

[1] = compound: CNC(=O)C1=CC=CC=C1NC2=NC(=NC=C2Cl)NC3=C(C=C(C=C3)N4CCOCC4)OC
Summary of the method: as §1

defactinib = compound: CNC(=O)c1ccc(Nc2ncc(C(F)(F)F)c(NCc3nccnc3N(C)S(C)(=O)=O)n2)cc1 [defactinib]
Summary of the method: as §1

rucaparib = compound: CNCc1ccc(-c2[nH]c3cc(F)cc4c3c2CCNC4=O)cc1 [rucaparib]
Summary of the method: as §1

[2] = compound: CNc1nc(-c2ccc3c(N)n[nH]c3c2)cc(N2C[C@@H](C(=O)NC3CCCCC3)CC[C@H]2C)n1
Summary of the method: as §1

encorafenib = compound: COC(=O)N[C@@H](C)CNc1nccc(-c2cn(C(C)C)nc2-c2cc(Cl)cc(NS(C)(=O)=O)c2F)n1 [encorafenib]
Summary of the method: as §1

[3] = compound: COC(=O)[C@H](CCSC)NC(=O)C1=C(C=C(C=C1)NC[C@H](CS)N)C2=CC=CC=C2
Summary of the method: as §1

[4] = compound: COC1=CC=C(C=C1)CN2C=CC3=C2C=C(C=C3)C(=O)NO
Summary of the method: as §1

filanesib = compound: CON(C)C(=O)N1N=C(c2cc(F)ccc2F)S[C@@]1(CCCN)c1ccccc1 [filanesib]
Summary of the method: as §1

zotarolimus = compound: CO[C@H]1C[C@@H]2CC[C@@H](C)[C@@](O)(O2)C(=O)C(=O)N2CCCC[C@H]2C(=O)O[C@H]([C@H](C)C[C@@H]2CC[C@H](n3cnnn3)[C@H](OC)C2)CC(=O)[C@H](C)/C=C(\C)[C@@H](O)[C@@H](OC)C(=O)[C@H](C)C[C@H](C)/C=C/C=C/C=C/1C [zotarolimus]
Summary of the method: as §1

idasanutlin = compound: COc1cc(C(=O)O)ccc1NC(=O)[C@@H]1N[C@@H](CC(C)(C)C)[C@](C#N)(c2ccc(Cl)cc2F)[C@H]1c1cccc(Cl)c1F [idasanutlin]
Summary of the method: as §1

alisertib = compound: COc1cc(Nc2ncc3c(n2)-c2ccc(Cl)cc2C(c2c(F)cccc2OC)=NC3)ccc1C(=O)O [alisertib]
Summary of the method: as §1

[5] = compound: COc1cc2nc(-c3cc(F)ccc3O)nc(N[C@@H]3CNC[C@H]3C(C)(C)O)c2cc1OC
Summary of the method: as §1

gefitinib = compound: COc1cc2ncnc(Nc3ccc(F)c(Cl)c3)c2cc1OCCCN1CCOCC1 [gefitinib]
Summary of the method: as §1

[6] = compound: COc1cccc2cc(-c3nc([C@H]4CC[C@H](C(=O)O)CC4)n4ncnc(N)c34)[nH]c12
Summary of the method: as §1

lapatinib = compound: CS(=O)(=O)CCNCc1ccc(-c2ccc3ncnc(Nc4ccc(OCc5cccc(F)c5)c(Cl)c4)c3c2)o1 [lapatinib]
Summary of the method: as §1

pictilisib = compound: CS(=O)(=O)N1CCN(Cc2cc3nc(-c4cccc5[nH]ncc45)nc(N4CCOCC4)c3s2)CC1 [pictilisib]
Summary of the method: as §1

Measured: log2 fold change

MON1B (UniProt Q7L1V2)
inactive: saracatinib 0.005 | sotrastaurin -0.028 | alvocidib -0.057 | Tubastatin A 0.048 | [1] -0.011 | defactinib 0.016 | rucaparib -0.015 | [2] -0.036 | encorafenib 0.037 | [3] -0.013 | [4] -0.012 | filanesib 0.029 | zotarolimus -0.008 | idasanutlin -0.056 | alisertib -0.136 | [5] 0.065 | gefitinib -0.012 | [6] 0.037 | lapatinib 0.055 | pictilisib 0.029

NEDD4L (UniProt Q96PU5)
UniProt Q96PU5, sequence (Q96PU5 whole entry, looked up): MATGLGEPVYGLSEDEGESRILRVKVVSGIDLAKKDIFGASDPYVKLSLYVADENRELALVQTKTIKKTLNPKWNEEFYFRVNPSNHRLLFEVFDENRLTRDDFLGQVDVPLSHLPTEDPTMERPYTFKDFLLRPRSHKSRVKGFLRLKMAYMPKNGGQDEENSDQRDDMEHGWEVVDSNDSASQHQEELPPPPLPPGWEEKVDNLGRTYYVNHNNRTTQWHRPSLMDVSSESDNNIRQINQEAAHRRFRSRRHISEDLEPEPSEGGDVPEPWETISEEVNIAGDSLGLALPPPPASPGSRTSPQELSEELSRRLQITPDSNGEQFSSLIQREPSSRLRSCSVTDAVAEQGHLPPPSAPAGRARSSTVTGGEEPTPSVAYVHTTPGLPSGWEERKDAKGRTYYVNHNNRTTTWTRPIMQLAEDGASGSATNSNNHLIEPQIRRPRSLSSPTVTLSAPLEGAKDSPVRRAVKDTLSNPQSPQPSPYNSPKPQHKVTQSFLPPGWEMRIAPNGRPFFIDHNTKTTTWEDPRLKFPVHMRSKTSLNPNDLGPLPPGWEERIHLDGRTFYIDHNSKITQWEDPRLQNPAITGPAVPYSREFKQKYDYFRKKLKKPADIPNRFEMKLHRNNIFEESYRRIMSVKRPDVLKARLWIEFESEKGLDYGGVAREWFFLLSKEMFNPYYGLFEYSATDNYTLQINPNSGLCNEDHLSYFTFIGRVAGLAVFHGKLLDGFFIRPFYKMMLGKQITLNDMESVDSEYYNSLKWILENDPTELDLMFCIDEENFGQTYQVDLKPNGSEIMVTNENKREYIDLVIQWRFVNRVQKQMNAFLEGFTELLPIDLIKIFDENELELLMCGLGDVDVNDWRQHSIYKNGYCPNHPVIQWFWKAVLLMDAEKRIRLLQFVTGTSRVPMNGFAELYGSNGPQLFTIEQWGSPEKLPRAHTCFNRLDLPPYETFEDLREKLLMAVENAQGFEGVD
inactive: saracatinib -0.014 | sotrastaurin -0.063 | alvocidib -0.121 | Tubastatin A 0.057 | [1] 0.068 | defactinib -0.135 | rucaparib 0.002 | [2] -0.059 | encorafenib 0.03 | [3] -0.023 | [4] -0.027 | filanesib 0.095 | zotarolimus 0.032 | idasanutlin -0.018 | alisertib -0.114 | [5] 0.086 | gefitinib -0.031 | [6] 0.027 | lapatinib -0.025 | pictilisib -0.035

MIS12 (UniProt Q9H081)
inactive: saracatinib 0.04 | sotrastaurin -0.014 | alvocidib -0.145 | Tubastatin A 0.031 | [1] 0.002 | defactinib -0.143 | rucaparib 0.021 | [2] -0.006 | encorafenib 0.021 | [3] -0.052 | [4] 0.079 | filanesib 0.004 | zotarolimus 0.077 | idasanutlin -0.011 | alisertib 0.06 | [5] 0.035 | gefitinib 0.026 | [6] 0.032 | lapatinib -0.048 | pictilisib -0.005

MKRN2 (UniProt Q9H000)
UniProt Q9H000, sequence (Q9H000 whole entry, looked up): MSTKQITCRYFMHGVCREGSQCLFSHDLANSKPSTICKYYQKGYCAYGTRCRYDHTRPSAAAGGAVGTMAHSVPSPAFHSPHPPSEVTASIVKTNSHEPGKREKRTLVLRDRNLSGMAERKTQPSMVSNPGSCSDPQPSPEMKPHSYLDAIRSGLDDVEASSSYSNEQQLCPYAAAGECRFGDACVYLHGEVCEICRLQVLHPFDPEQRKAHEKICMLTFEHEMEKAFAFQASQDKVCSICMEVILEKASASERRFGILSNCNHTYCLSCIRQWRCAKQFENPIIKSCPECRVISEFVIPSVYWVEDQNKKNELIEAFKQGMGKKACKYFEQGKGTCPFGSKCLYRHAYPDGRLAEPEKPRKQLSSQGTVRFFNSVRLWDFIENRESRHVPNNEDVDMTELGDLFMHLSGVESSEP
inactive: saracatinib -0.203 | sotrastaurin -0.024 | alvocidib -0.002 | Tubastatin A 0.177 | [1] -0.08 | defactinib -0.049 | rucaparib 0.258 | [2] 0.007 | encorafenib 0.109 | [3] -0.005 | [4] 0.024 | filanesib 0.137 | zotarolimus -0.035 | idasanutlin 0.147 | alisertib -0.009 | [5] 0.101 | gefitinib -0.099 | [6] -0.079 | lapatinib -0.027 | pictilisib 0.03

NDUFB10 (UniProt O96000)
inactive: saracatinib -0.027 | sotrastaurin 0.008 | alvocidib -0.013 | Tubastatin A -0.022 | [1] -0.012 | defactinib -0.016 | rucaparib 0.012 | [2] -0.004 | encorafenib -0.005 | [3] -0.029 | [4] 0.044 | filanesib -0.025 | zotarolimus 0.006 | idasanutlin -0.035 | alisertib -0.021 | [5] -0.047 | gefitinib 0 | [6] 0.05 | lapatinib -0.035 | pictilisib 0.082

NAP1L1 (UniProt P55209)
UniProt P55209, sequence (P55209 whole entry, looked up): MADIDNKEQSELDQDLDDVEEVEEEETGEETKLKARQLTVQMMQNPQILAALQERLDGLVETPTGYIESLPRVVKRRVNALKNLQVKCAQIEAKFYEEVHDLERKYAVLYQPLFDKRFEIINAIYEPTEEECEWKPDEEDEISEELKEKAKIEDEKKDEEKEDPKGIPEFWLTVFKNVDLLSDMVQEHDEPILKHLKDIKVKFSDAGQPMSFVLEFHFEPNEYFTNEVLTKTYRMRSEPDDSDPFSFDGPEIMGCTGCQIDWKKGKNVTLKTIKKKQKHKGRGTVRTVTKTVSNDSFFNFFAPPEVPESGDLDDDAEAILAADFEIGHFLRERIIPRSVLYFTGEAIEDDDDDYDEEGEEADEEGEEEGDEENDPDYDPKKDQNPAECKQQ
inactive: saracatinib 0.042 | sotrastaurin -0.039 | alvocidib -0.045 | Tubastatin A -0.008 | [1] 0.053 | defactinib -0.008 | rucaparib 0.039 | [2] -0.084 | encorafenib 0.048 | [3] 0.023 | [4] -0.001 | filanesib 0.08 | zotarolimus 0.078 | idasanutlin 0.053 | alisertib -0.043 | [5] 0.078 | gefitinib -0.002 | [6] -0.041 | lapatinib -0.005 | pictilisib 0.107

NCOA7 (UniProt Q8NI08)
inactive: saracatinib -0.05 | sotrastaurin -0.074 | alvocidib -0.052 | Tubastatin A -0.02 | [1] -0.011 | defactinib -0.099 | rucaparib -0.029 | [2] -0.064 | encorafenib 0.019 | [3] 0.039 | [4] -0.043 | filanesib -0.046 | zotarolimus 0.035 | idasanutlin -0.034 | alisertib -0.034 | [5] 0.043 | gefitinib -0.014 | [6] 0.014 | lapatinib 0.01 | pictilisib -0.045

OXR1 (UniProt Q8N573)
UniProt Q8N573, sequence (Q8N573 whole entry, looked up): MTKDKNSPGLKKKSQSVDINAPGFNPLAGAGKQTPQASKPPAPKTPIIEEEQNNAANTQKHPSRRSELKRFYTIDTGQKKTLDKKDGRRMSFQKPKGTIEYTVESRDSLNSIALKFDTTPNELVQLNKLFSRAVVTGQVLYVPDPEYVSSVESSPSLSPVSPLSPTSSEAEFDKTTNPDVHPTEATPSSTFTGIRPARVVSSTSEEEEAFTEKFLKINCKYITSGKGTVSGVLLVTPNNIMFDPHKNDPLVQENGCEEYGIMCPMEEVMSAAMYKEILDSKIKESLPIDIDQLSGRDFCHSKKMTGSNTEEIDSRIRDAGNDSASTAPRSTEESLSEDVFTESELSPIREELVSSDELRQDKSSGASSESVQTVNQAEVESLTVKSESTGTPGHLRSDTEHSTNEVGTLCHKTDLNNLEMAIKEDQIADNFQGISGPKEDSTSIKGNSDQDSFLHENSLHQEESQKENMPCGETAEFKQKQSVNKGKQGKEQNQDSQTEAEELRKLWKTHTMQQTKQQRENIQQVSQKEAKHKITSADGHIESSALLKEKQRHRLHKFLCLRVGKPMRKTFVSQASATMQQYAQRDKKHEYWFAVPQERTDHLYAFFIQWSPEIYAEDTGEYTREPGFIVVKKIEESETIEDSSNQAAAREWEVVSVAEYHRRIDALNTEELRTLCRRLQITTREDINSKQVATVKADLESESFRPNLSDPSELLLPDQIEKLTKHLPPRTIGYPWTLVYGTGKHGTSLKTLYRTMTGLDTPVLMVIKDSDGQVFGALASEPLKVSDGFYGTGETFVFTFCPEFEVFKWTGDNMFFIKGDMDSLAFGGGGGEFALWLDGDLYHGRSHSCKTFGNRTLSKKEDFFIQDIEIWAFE
inactive: saracatinib -0.039 | sotrastaurin -0.049 | alvocidib -0.011 | Tubastatin A 0.008 | [1] -0.038 | defactinib -0.059 | rucaparib -0.014 | [2] -0.063 | encorafenib 0 | [3] 0.003 | [4] -0.018 | filanesib -0.078 | zotarolimus 0.009 | idasanutlin -0.014 | alisertib -0.059 | [5] 0.034 | gefitinib 0.003 | [6] 0.018 | lapatinib 0.011 | pictilisib 0.164

NBN (UniProt O60934)
UniProt O60934, sequence (O60934 whole entry, looked up): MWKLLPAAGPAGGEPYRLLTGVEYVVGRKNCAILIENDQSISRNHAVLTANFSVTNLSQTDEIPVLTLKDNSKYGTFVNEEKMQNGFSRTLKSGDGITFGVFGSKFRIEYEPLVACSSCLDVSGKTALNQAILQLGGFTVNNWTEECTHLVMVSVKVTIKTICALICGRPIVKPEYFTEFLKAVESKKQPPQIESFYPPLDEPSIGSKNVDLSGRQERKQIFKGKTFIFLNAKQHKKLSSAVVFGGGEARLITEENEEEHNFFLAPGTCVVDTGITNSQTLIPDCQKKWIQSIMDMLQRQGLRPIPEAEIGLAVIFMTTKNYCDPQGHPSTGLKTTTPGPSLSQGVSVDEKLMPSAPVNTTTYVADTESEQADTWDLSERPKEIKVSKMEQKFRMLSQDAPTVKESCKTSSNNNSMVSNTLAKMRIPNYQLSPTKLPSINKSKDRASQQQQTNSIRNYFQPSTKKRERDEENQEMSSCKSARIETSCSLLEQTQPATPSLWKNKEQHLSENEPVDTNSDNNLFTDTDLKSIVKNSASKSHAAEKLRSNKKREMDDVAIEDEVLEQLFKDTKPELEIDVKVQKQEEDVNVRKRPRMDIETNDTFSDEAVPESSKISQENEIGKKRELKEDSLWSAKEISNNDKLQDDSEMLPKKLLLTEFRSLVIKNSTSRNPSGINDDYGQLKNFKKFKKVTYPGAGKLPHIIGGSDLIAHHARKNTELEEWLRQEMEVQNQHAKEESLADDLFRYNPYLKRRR
inactive: saracatinib -0.008 | sotrastaurin -0.03 | alvocidib -0.197 | Tubastatin A 0.191 | [1] -0.065 | defactinib -0.159 | rucaparib 0.006 | [2] 0.049 | encorafenib 0.003 | [3] -0.019 | [4] -0.039 | filanesib -0.007 | zotarolimus 0.039 | idasanutlin -0.053 | alisertib 0.057 | [5] 0.028 | gefitinib 0.03 | [6] -0.019 | lapatinib 0.008 | pictilisib -0.035

PACS1 (UniProt Q6VY07)
inactive: saracatinib -0.018 | sotrastaurin -0.043 | alvocidib 0.002 | Tubastatin A 0.038 | [1] -0.076 | defactinib -0.045 | rucaparib 0.022 | [2] 0.037 | encorafenib -0.01 | [3] -0.018 | [4] 0.105 | filanesib 0.047 | zotarolimus 0.008 | idasanutlin -0.005 | alisertib 0.006 | [5] 0.054 | gefitinib 0.043 | [6] 0.002 | lapatinib 0.013 | pictilisib 0.021

OSTM1 (UniProt Q86WC4)
inactive: saracatinib -0.038 | sotrastaurin 0.007 | alvocidib 0.001 | Tubastatin A 0.031 | [1] 0.19 | defactinib -0.048 | rucaparib -0.015 | [2] -0.086 | encorafenib 0.022 | [3] 0.002 | [4] -0.012 | filanesib -0.122 | zotarolimus 0.007 | idasanutlin 0.002 | alisertib -0.015 | [5] -0.09 | gefitinib -0.066 | [6] 0.002 | lapatinib 0.056 | pictilisib 0.055

NEDD4 isoform 4 (UniProt P46934)
UniProt P46934, sequence (P46934 whole entry, looked up): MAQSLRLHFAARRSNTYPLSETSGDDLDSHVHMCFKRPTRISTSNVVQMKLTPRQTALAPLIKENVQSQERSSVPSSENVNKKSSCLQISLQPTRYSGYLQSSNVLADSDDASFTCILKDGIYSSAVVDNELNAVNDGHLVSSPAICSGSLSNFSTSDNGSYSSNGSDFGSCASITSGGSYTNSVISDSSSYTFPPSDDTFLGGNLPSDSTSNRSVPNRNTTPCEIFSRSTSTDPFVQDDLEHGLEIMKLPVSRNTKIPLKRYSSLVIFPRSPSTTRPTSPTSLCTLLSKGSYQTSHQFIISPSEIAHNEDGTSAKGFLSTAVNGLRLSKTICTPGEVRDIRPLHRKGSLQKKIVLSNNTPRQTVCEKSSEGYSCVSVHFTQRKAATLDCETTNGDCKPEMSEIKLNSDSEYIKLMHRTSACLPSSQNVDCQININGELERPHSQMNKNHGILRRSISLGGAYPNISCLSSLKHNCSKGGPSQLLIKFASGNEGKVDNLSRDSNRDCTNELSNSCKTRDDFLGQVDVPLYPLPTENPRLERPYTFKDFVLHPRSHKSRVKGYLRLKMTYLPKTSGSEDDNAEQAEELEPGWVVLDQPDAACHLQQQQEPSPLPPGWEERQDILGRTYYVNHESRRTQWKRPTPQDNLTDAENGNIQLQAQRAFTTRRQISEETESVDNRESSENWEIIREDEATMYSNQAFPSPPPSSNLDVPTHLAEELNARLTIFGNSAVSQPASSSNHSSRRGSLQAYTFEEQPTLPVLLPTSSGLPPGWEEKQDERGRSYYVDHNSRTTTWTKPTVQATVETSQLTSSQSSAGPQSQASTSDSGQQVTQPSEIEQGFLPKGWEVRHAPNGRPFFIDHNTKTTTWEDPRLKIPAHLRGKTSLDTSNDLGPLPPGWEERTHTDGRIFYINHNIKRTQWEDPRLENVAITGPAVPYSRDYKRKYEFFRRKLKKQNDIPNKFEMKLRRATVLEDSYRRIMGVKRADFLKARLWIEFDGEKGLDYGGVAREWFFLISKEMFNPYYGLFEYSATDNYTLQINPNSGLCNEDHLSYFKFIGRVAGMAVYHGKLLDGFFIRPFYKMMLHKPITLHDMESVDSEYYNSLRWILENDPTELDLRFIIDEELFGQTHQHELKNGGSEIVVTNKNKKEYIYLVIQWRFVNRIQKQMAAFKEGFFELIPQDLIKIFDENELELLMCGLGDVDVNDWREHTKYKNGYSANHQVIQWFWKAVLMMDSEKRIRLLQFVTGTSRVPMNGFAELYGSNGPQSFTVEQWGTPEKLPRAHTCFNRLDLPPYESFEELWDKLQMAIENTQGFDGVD
inactive: saracatinib 0.116 | sotrastaurin -0.026 | alvocidib -0.09 | Tubastatin A 0.037 | [1] 0.041 | defactinib -0.108 | rucaparib -0.099 | [2] -0.026 | encorafenib 0.049 | [3] -0.009 | [4] 0.036 | filanesib -0.02 | zotarolimus 0.064 | idasanutlin -0.042 | alisertib 0.053 | [5] 0.027 | gefitinib 0.074 | [6] -0.029 | lapatinib 0.028 | pictilisib -0.017

MXRA7 (UniProt P84157)
UniProt P84157, sequence (P84157 whole entry, looked up): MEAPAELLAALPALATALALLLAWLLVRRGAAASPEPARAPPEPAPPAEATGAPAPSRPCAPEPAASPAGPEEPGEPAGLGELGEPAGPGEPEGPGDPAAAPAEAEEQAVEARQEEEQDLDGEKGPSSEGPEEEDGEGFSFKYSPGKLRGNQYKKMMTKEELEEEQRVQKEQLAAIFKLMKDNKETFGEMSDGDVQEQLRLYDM
inactive: saracatinib 0.127 | sotrastaurin 0.027 | alvocidib 0.048 | Tubastatin A -0.02 | [1] 0.007 | defactinib -0.104 | rucaparib -0.093 | [2] -0.033 | encorafenib 0.008 | [3] -0.025 | [4] -0.248 | filanesib 0.135 | zotarolimus 0.023 | idasanutlin -0.066 | alisertib -0.017 | [5] -0.007 | gefitinib 0.058 | [6] 0.067 | lapatinib 0 | pictilisib -0.053

MRPS31 (UniProt Q92665)
inactive: saracatinib 0.031 | sotrastaurin -0.088 | alvocidib 0.04 | Tubastatin A 0.053 | [1] 0.025 | defactinib 0.027 | rucaparib 0.031 | [2] 0.078 | encorafenib 0.041 | [3] 0.016 | [4] 0.016 | filanesib 0.029 | zotarolimus 0.03 | idasanutlin -0.202 | alisertib -0.008 | [5] -0.025 | gefitinib -0.077 | [6] -0.016 | lapatinib 0.054 | pictilisib -0.005

NEMP1 (UniProt O14524)
inactive: saracatinib -0.001 | sotrastaurin -0.012 | alvocidib -0.015 | Tubastatin A -0.002 | [1] -0.111 | defactinib 0.021 | rucaparib 0.026 | [2] -0.045 | encorafenib -0.039 | [3] 0.053 | [4] -0.041 | filanesib -0.247 | zotarolimus -0.021 | idasanutlin 0.034 | alisertib -0.084 | gefitinib -0.021 | [6] 0.006 | lapatinib 0.001 | pictilisib -0.02
active: [5] -0.487

MTOR (UniProt P42345)
inactive: saracatinib -0.076 | sotrastaurin 0.088 | alvocidib -0.101 | Tubastatin A 0.002 | [1] -0.005 | defactinib -0.09 | rucaparib 0 | [2] -0.009 | encorafenib 0.041 | [3] -0.02 | [4] 0.002 | filanesib -0.112 | idasanutlin -0.09 | alisertib -0.017 | [5] -0.012 | gefitinib -0.018 | [6] -0.019 | lapatinib 0.014 | pictilisib 0.019
active: zotarolimus -0.308
